DRD3 agonist = D3 dopamine receptor (human) agonism | P35462 | D3R DiscoveRx beta-arrestin cells, luminescence, 90 min | max activation, % | hit rate 0.58% among 410,000 | AID 652048; in the data active = max activation above about 30%; also: 0% is about no effect
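Cells at 1500/well, incubated overnight, then treated with pinned compounds (dopamine as control) for 90 min at 37 degrees C. DiscoveRx reagent added for 30 - 60 minutes at room temperature; luminescence read.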
D3 antag = antagonists of human D3 dopamine receptor. hit rate 2.5% among 360,000. max response, negative = inhibition, %. P35462. D3R cells, DiscoveRx beta-arrestin luminescence, antagonist mode; hits give low values; in the data active = max response below about -50%; inconclusive = no clear call, values can overlap the other calls; also: % is scaled to controls: 0 for no effect and ±100 for the full control effect
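Cells expressing the human receptor were seeded at 1500 cells/well, incubated overnight at 37 degrees C in 5% CO2, then exposed to library compounds with dopamine controls for 90 minutes at 37 degrees C before luminescent detection.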
PTHR1 agonist = agonists of human PTHR1 parathyroid hormone receptor; Q03431; HEK293 GP2 PTHR1 cells, GloSensor cAMP luminescence, 1 h; Potency, µM (highest dose often 115 µM), inactives show at the highest dose activation, actives largely listed as activators; hit rate 0.075% among 410,000; AID 743266; also: potency is read from the fitted curve at half-maximal effect; nearly all actives have a fitted effect of over 55% in size
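HEK-293-derived GP2 cells expressing PTHR1 and a GloSensor cAMP reporter, 3,000/well, plated overnight, given luciferin plus IBMX (each 0.5 mM as added) for 1 h at 37 °C, then compound for 1 h at 37 °C. Luminescence was read after 15 min at room temperature.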
RGS4 inhibitor = blocks human RGS4-accelerated GTP hydrolysis | P49798 | Transcreener GDP fluorescence polarization, RGS4-accelerated GTP hydrolysis | Potency, µM (highest dose often 114 µM), for inactives: top-dose activity change, negative = inhibition, hits mostly inhibitors | hit rate 0.039% among 390,000; also: potency is read from the fitted curve at half-maximal effect; % is scaled to controls: 0 for no effect and ±100 for the full control effect; nearly all actives have a fitted effect of over 75% in size
Target sequence (P49798 whole entry, looked up): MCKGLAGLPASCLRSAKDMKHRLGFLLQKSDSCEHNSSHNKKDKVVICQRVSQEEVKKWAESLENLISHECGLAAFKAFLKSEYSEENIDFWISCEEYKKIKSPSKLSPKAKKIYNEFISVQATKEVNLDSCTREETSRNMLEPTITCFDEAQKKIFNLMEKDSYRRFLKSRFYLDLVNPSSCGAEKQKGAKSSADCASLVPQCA
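MLSMR compounds (23 nl, pin-transferred) preincubated 10 min at room temperature with a 500nM (2x) first reagent, then RGS4 at 900nM (2x) plus Transcreener GDP mix added; fluorescence polarization (620/688 nm) read before and after 90 min at 30 °C.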
B2AR arrestin = agonists driving beta-arrestin recruitment to human beta2-adrenergic receptor | P07550 | beta-arrestin recruitment to beta2AR, cell-based reporter | Potency, µM (highest dose often 46.1 µM), for the others: at the top dose activation, most hits filed as activators | hit rate 0.02% among 330,000;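 also: potency is read from the fitted curve at half-maximal effect; 0% = DMSO controls and full agonism = EC100 isoproterenol or metaproterenol; nearly all actives have a fitted effect of over 65% in size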
Target sequence (P07550 whole entry, looked up): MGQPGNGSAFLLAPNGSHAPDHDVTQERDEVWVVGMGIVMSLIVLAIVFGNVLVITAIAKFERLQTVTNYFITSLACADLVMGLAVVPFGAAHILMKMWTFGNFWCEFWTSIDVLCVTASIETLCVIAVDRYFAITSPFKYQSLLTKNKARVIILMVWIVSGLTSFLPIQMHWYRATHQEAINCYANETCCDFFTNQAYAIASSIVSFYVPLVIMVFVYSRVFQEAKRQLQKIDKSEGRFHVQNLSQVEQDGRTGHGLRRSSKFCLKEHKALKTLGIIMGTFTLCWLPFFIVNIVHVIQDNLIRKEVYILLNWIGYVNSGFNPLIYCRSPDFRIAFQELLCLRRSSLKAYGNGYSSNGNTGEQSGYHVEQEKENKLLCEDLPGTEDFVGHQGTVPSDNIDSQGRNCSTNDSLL
BRCA1 expr up = BRCA1 expression activation; hit rate 1.1% among 380,000; Potency, µM (highest dose often 46.1 µM), without a hit: at the top dose activation, most hits filed as activators; MCF7-BRCA1-FFLuc reporter, luminescence, 48 h; response scale: scaled: vehicle 0%, 10 µM genistein 100%; also: potency is read from the fitted curve at half-maximal effect; nearly all actives have a fitted effect of over 80% in size
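MCF7-BRCA1-FFLuc cells, 2000/well in phenol-red-free MEM, attached 2 h then treated 48 h at 37 C. Luciferase luminescence read 15 min after reagent; normalized to genistein maximum activation (10microM) and DMSO, concentration-response fitted.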
Starred values were filed as active, the others as inactive; i = inactive; ? = inconclusive; . = no result given; [ ] = remark or other dose. In the library only some 3.7% were active in any assay of this set; here they are far more common. Unless noted, calls follow the shape of the dose curve; as a rule, active = well fitted curve in the direction sought with a large enough effect; inconclusive = small, poorly fitted or top-dose-only effect, or another doubt; inactive = no such curve, though single readings can be large; an effect the other way counts as inactive or inconclusive.

SMILES	DRD3 agonist	D3 antag	PTHR1 agonist	RGS4 inhibitor	B2AR arrestin	BRCA1 expr up
Cc1ccc(C(NC(=O)C2CCN(CCCOc3ccccc3)CC2)c2ccccn2)cc1 (stereo not given)	-12.2	-114.9*	-13.2%	.	.	10.4%
CCn1nc(C)cc1-c1nnc(Sc2ncc([N+](=O)[O-])s2)n1C	-24.5	-117.4*	-33.6%	?	-0.2%	-90.8%
O=C(NCc1ccccn1)c1ccc(NS(=O)(=O)c2cccc(Cl)c2)cc1	-14.9	-60.6*	6.4%	-0.1%	-0.3%	-11.0%
COc1cc(OC)cc(C(=O)NC2CCN(CCCOc3ccccc3)CC2)c1	-11.4	-15.2	-48.8%	-9.6%	-0.5%	1.9%
CCCCN(CCCC)S(=O)(=O)c1ccc(C(=O)Nc2nnc(CSC)o2)cc1	-0.2	-113.1*	i	-4.4%	0.3%	-94.9%
Cc1ccc(-n2ncc3c(NCCc4ccccc4)ncnc32)cc1Cl	36.6*	.	-19.7%	25.7%	.	.
CC(C)CNC(=O)C1(C)CCCN1Cc1ccc(OC(F)(F)F)cc1 (stereo not given)	6.5	26.4	i	.	.	11.5%
COc1cc(CN2CCC(C(=O)NC(c3ccc(F)cc3)c3ncccc3C)CC2)cc(OC)c1 (stereo not given)	-20.2	0.0	-20.4%	.	.	1.5%
CN(CCOc1ccc(Cl)cc1)C(=O)c1cc(-c2ccco2)nc2ccccc12	42.0*	17.1	-33.0%	-43.2%	0.1%	-58.9%
CCc1ccccc1NC(=S)NC1CC2CCC(C1)N2Cc1ccc(F)cc1 (stereo not given)	-19.9	-89.8*	-19.1%	-5.4%	-0.8%	-12.3%
CC(C)CCNC(=O)c1cc(S(=O)(=O)N2CCC3(CC2)OCCO3)ccc1F	-2.3	0.0	-44.9%	.	.	-1.9%
CN(C(=O)COC(=O)c1cc(S(=O)(=O)N2CCOCC2)ccc1Cl)C1CCS(=O)(=O)C1 (stereo not given)	-6.9	-10.9	-11.4%	12.7%	-0.2%	-11.9%
CCCCCCC(=O)N(O)C1CC(=O)N(Cc2ccccc2)C1=O (stereo not given)	-1.1	-4.6	i	-31.8%	-0.1%	-32.1%
CC(=O)Nc1ccc(NC(=O)c2nc(S(=O)(=O)Cc3ccccc3)ncc2Cl)cc1	-1.4	-29.4	-34.5%	20.3%	-0.3%	-15.0%
O=c1cc(-c2ccccc2)oc2ccccc12	-10.0	3.8	-19.2%	-13.3%	-2.3%	16.0%
COc1cc(Cl)ccc1OCc1cc(C(=O)N2C[C@]3(C)C[C@H]2CC(C)(C)C3)no1	3.9	-0.7	-7.7%	2.3%	3.7%	-41.1%
Nc1ncn(C2O[C@H](CO)[C@@H](O)[C@H]2O)c(=O)n1 (stereo not given in full)	.	.	.	.	0.4%	.
COc1ccc(OCCN2CCC(C(=O)NC(c3ccc(Cl)cc3)c3cccnc3)CC2)cc1 (stereo not given)	-14.9	20.4	-16.6%	.	.	0.0%
O=C(CSc1nc2ccccc2c(=O)n1-c1ccc(F)cc1)Nc1cc(S(=O)(=O)N2CCOCC2)ccc1Cl	-7.1	2.4	-24.8%	-13.2%	16.4µM*	-31.2%
Cc1ccc(Cc2cn3cc(-c4ccc(F)cc4)nc3s2)cc1	-0.4	.	-28.6%	-13.1%	.	2.24µM*
C=CCn1c(=O)c2c(nc3n2CC(C)CN3c2cccc(OC)c2)n(C)c1=O (stereo not given)	-9.8	-69.2*	i	-15.8%	0.1%	-6.3%
O=C(NC1CCCCC1)c1cc2cc(Br)ccc2o1	-16.9	10.4	-29.3%	-5.1%	-0.2%	89.4%
CC(C)=CCCC(C)CN(C)CCc1ccccn1 (stereo not given)	-59.7	-64.3*	-17.0%[57.5 µM]	9.1%	0.3%	-9.7%
O=C(NC(c1ccc(Cl)cc1)c1cnccn1)C1CCN(CCCOc2ccccc2)CC1 (stereo not given)	-12.9	-84.2*	-20.1%	.	.	-5.6%
O=C(C1CC(=O)N(c2ccccc2)C1)N1CCN(c2ccccc2F)CC1 (stereo not given)	2.9	-6.2	-37.0%	-18.8%	0.3%	-4.4%
SMILES	DRD3 agonist	D3 antag	PTHR1 agonist	RGS4 inhibitor	B2AR arrestin	BRCA1 expr up
O=c1ccn([C@@H]2O[C@H](CNS(=O)(=O)c3csc(-c4ccno4)c3)[C@@H](O)[C@H]2O)c(=O)[nH]1	44.3*	16.4	i	-9.0%	.	-1.7%
Cc1ccc(S(=O)(=O)N2CCC(C(=O)Nc3ccc4c(c3)COC4=O)CC2)cc1	-1.0	-65.0*	i	3.1%	-0.4%	12.2%
N/C(=N\NC(=O)c1ccccc1)c1cc2ccccc2oc1=O	2.5	6.9	-3.6%	?	0.3%	92.3%
COCCCNC(=O)CC(NS(=O)(=O)c1ccc(Cl)cc1)c1ccco1 (stereo not given)	-5.4	-9.0	i	53.7%	-0.6%	-20.6%
Cc1cccc(NC(=O)CSc2nnc(NC(=O)Nc3ccccc3)s2)c1C	7.1	.	i	15.3%	.	.
CCN(CC)C(=O)CSc1nnc(-c2c[nH]c3ccccc23)o1	0.6	-3.3	-7.3%	37.0%	-0.2%	?
O=C(NCc1ccco1)c1ccc(-c2ccc3nccn3c2)cc1	-7.7	-18.3	-19.2%	.	.	13.2%
COc1cc(C(=O)NC2CC3CCCC(C2)N3Cc2ccccc2)cc(OC)c1OC (stereo not given)	-18.9	-94.7*	-15.2%	-8.0%	-0.6%	-10.6%
O=C(c1ccc(F)cc1)C1CCN(CCn2c(=S)[nH]c3ccccc3c2=O)CC1	-23.0	.	.	?	5.9%	.
COc1ccc2oc(C(=O)OC/C(O)=C(\C#N)c3nc4ccccc4[nH]3)c(C)c2c1	4.0	-21.3	-14.2%	-27.6%[56.9 µM]	-0.5%	-37.8%
COc1ccc(N2C(=O)CC(Sc3nnnn3-c3ccc(F)cc3)C2=O)cc1 (stereo not given)	-7.0	-59.9*	-43.6%	-10.1%	-0.1%	-61.9%
O=C(N/N=C\c1ccc(Oc2ccccc2)cc1)c1csnn1	-0.3	-16.2	i	-45.4%	-1.0%	12.6µM*
CCOC(=O)c1cnn(-c2ccccc2)c1NC(=O)C(F)(F)C(F)(F)C(F)(F)F	-4.4	-67.6*	-6.4%[57.5 µM]	28.5%[11.4 µM]	0.1%	1.7%
Cc1ccc(OCCN2CCN(C)CC2)c([N+](=O)[O-])c1	7.2	-53.1*	9.1%	-30.4%	-0.5%	-8.3%
COc1ccc(CNC(=O)c2ccc(-c3nc(CSc4ccc(C)cc4)c(C)o3)cc2)cc1OC	-2.1	.	-19.4%	7.6%	.	.
CC(=O)Nc1ccc(NC(=O)C(C)OC(=O)CNS(=O)(=O)/C=C/c2ccc(C)cc2)cc1 (stereo not given)	1.8	-53.6*	i	18.6%	0.0%	-0.6%
Cc1nc2c(OCCC3CCCCC3)cccn2c1N(C)C(=O)CCC1CCCC1	-16.3	-66.8*	i	.	.	-36.5%
COC(=O)c1[nH]c2cc(OC)ccc2c1NC(=O)CCN1CCN(Cc2ccc3c(c2)OCO3)CC1	-9.1	-80.6*	-13.4%[57.5 µM]	-15.4%	0.2%	1.9%
Cc1cc(Cl)c(OCCOCCN2CCC(C)CC2)c(Br)c1	-28.6	-56.4*	-3.3%	-2.3%	-0.4%	-63.9%
Cn1cccc1-c1cc(C(=O)N/N=C/c2ccccc2Cl)[nH]n1	-15.1	-78.3*	-24.8%	-14.7%	-0.4%	8.91µM*
Cc1ccc(S(=O)(=O)C2(C(=O)Nc3cccnc3)CC2)cc1	-5.6	-63.0*	i	-16.3%	-0.5%	2.6%
Cc1ccc([C@@H]2CC=C(C(=O)O)[C@H](c3ccc(C(C)(C)C)cc3)N2S(=O)(=O)c2ccc(C)cc2)cc1	30.2*	0.0	-36.1%	-13.1%	-0.6%	8.0%
CCN(CC)c1ncnc2c1cnn2Cc1ccc(C)cc1	22.5	24.0	-11.6%	-12.3%	-0.3%	-8.4%

Source: PubChem (National Center for Advancing Translational Sciences (NCATS))
